According to PubChem BioAssay (NCI):
Values joined by “and” are separate entries in the source; they are usually repeats but may differ in a detail not shown here. Identical values can stand only once. The panel holds about 79,000 compounds, 15% with a hit somewhere; the sample as a whole holds those more often. Active and inactive are the calls of the source. Rule as the data show it: active = growth inhibition above about 70%; inactive = the rest.

Tests used:
[1] = NCI Yeast Anticancer Drug Screen. Data for the wt2 strain (AID 169); settings: S. cerevisiae wt2 strain growth inhibition, stronger effect = higher value
Summary of the method: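 Values express reduction in yeast growth under compound treatment, referenced to vehicle-treated cells.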

[2] = NCI Yeast Anticancer Drug Screen. Data for the mlh1 strain (AID 171);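 also: 0% = growth of vehicle-treated control cultures of the same strain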; settings: S. cerevisiae mlh1 strain growth inhibition, stronger effect = higher value
Summary of the method: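 Steps: expose the defined-mutant yeast strain to compound; expose a parallel culture to vehicle; measure growth; express compound effect as inhibition relative to the vehicle culture.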

[3] = NCI Yeast Anticancer Drug Screen. Data for the sgs1 strain (AID 173);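 also: 0% = growth of vehicle-only control cultures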; settings: S. cerevisiae sgs1 mutant, stronger effect = higher value
Summary of the method: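 Treat defined-mutant yeast with compound; measure growth; calculate inhibition relative to vehicle-treated cells.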

[4] = NCI Yeast Anticancer Drug Screen. Data for the mlh1 rad18 strain (AID 175); settings: S. cerevisiae mlh1 rad18 strain growth inhibition, stronger effect = higher value
Summary of the method: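 Test agents were incubated with a yeast strain of defined genotype (DNA damage repair defect). Inhibition of growth was derived by comparison with vehicle-exposed cultures.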

[5] = NCI Yeast Anticancer Drug Screen. Data for the rad18 strain (AID 177); settings: S. cerevisiae rad18 mutant growth inhibition, stronger effect = higher value
Summary of the method: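 A genetically defined yeast mutant impaired in DNA damage repair was treated with test compounds, then its growth was measured against cultures receiving vehicle alone.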

[6] = NCI Yeast Anticancer Drug Screen. Data for the rad52 strain (AID 147);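 also: 0% = growth of vehicle-treated control cultures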; settings: S. cerevisiae rad52 mutant growth inhibition, stronger effect = higher value
Summary of the method: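 Screen used a yeast mutant impaired in DNA repair. After compound exposure, growth was measured. Values reflect inhibition compared with vehicle-treated cells.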

[7] = NCI Yeast Anticancer Drug Screen. Data for the wt1 strain (AID 149);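 also: 0% = growth of vehicle-treated wt1 cultures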; settings: S. cerevisiae wt1 strain (SPY 50644) growth inhibition, stronger effect = higher value
Summary of the method: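 Each compound is tested on wt1 yeast and the loss of growth versus vehicle gives the inhibition value.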

[8] = NCI Yeast Anticancer Drug Screen. Data for the rad50EPP+ strain (AID 151);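 also: 0% = growth of vehicle-treated control cultures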; settings: S. cerevisiae rad50 mutant strain, stronger effect = higher value
Summary of the method: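 Exposing the rad50EPP+ strain to each compound, growth was compared with vehicle-only cultures to give inhibition.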

[9] = NCI Yeast Anticancer Drug Screen. Data for the mgt1 strain (AID 153); settings: S. cerevisiae mgt1 mutant growth inhibition, stronger effect = higher value
Summary of the method: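 Genetically defined yeast (mgt1) treated with compound; inhibition of growth expressed against vehicle-treated controls.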

[10] = NCI Yeast Anticancer Drug Screen. Data for the rad50 strain (AID 155);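 also: 0% = growth of vehicle-only cultures of the same strain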; settings: S. cerevisiae rad50 strain growth inhibition, stronger effect = higher value
Summary of the method: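 Vehicle-treated cultures provide the reference for the growth inhibition reported for compound-exposed, repair-deficient yeast.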

[11] = NCI Yeast Anticancer Drug Screen. Data for the mec2-1 strain (AID 157); settings: S. cerevisiae mec2-1 strain, stronger effect = higher value
Summary of the method: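 Readout is yeast growth inhibition, normalised to vehicle-treated controls, in the mec2-1 strain exposed to compound.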

[12] = NCI Yeast Anticancer Drug Screen. Data for the rad14 strain (AID 159);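 also: 0% = growth of vehicle-treated control cultures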; settings: S. cerevisiae rad14 strain growth inhibition, stronger effect = higher value
Summary of the method: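 Inhibition of growth is reported for a repair-deficient yeast mutant following compound treatment, calculated relative to cultures that received vehicle.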

[13] = NCI Yeast Anticancer Drug Screen. Data for the sgs1 mgt1 strain (AID 161);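 also: 0% = growth of cultures given vehicle only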; settings: S. cerevisiae sgs1 mgt1 strain, stronger effect = higher value
Summary of the method: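 Compounds are added to genetically altered yeast, and growth is compared with cultures given vehicle alone to give percent inhibition.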

[14] = NCI Yeast Anticancer Drug Screen. Data for the CLN2oe strain (AID 163);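 also: 0% = growth of vehicle-only control cultures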; settings: S. cerevisiae CLN2oe strain, stronger effect = higher value
Summary of the method: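 Values reflect how much compound exposure reduced yeast growth, referenced to vehicle-exposed cells. Assay organism is a strain with a defined genetic change affecting cell-cycle control.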

[15] = NCI Yeast Anticancer Drug Screen. Data for the cln2 rad14 strain (AID 165);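 also: 0% = growth equal to vehicle treated cultures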; settings: S. cerevisiae cln2 rad14 strain, stronger effect = higher value
Summary of the method: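 Relative to vehicle controls, growth inhibition of compound-treated cln2 rad14 yeast was recorded.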

[16] = NCI Yeast Anticancer Drug Screen. Data for the bub3 strain (AID 167); settings: S. cerevisiae bub3 mutant strain, stronger effect = higher value
Summary of the method: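 Mutant yeast screening strain plus compound; vehicle-treated cultures serve as the 0% inhibition reference.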

[17] = at 5.0 µM (retest, dose inferred, filed as 0.5)
[18] = at 50.0 µM (retest, dose inferred, filed as 5.0)

Measured: growth inhibition

Nc1ccn(C2OC(COP(=O)(O)O)C(O)C2O)c(=O)n1 (stereo unspecified)
active: [3]; at 33.0 µM 82% | [3]; at 100.0 µM 86%
inactive: [1]; at 1.2 µM -1% | [1]; at 3.7 µM -1% | [1]; at 11.0 µM -1% | [1]; at 33.0 µM 1% | [1]; at 100.0 µM 12% | [2]; at 1.2 µM 1% | [2]; at 3.7 µM 8% | [2]; at 11.0 µM 0% | [2]; at 33.0 µM 7% | [2]; at 100.0 µM 26% | [3]; at 1.2 µM 21% | [3]; at 3.7 µM 43% | [3]; at 11.0 µM 68% | [4]; [17] 13% | [4]; [18] -5% | [4]; at 50.0 µM 21.4% and -23.4% | [5]; at 1.2 µM -1% | [5]; at 3.7 µM -4% | [5]; at 11.0 µM -8% | [5]; at 33.0 µM -15% | [5]; at 100.0 µM -22%

O=C(CC(C(=O)O)N1CCOCC1)c1ccccc1 (stereo unspecified)
inactive: [6]; at 1.2 µM -1% | [6]; at 3.7 µM -2% | [6]; at 11.0 µM 0% | [6]; at 33.0 µM 32% | [7]; at 1.2 µM -1% | [7]; at 3.7 µM -2% | [7]; at 11.0 µM 0% | [7]; at 33.0 µM 12% | [7]; at 100.0 µM 47% | [8]; at 1.2 µM -2% | [8]; at 3.7 µM -1% | [8]; at 11.0 µM 2% | [8]; at 33.0 µM 12% | [8]; at 100.0 µM 43% | [9]; at 1.2 µM -3% | [9]; at 3.7 µM -3% | [9]; at 11.0 µM 1% | [9]; at 33.0 µM 33% | [9]; at 100.0 µM 65% | [10]; at 1.2 µM -3% | [10]; at 3.7 µM 1% | [10]; [17] 13% | [10]; at 11.0 µM 2% | [10]; at 33.0 µM 36% | [10]; [18] 65% | [10]; at 50.0 µM 49% | [11]; at 1.2 µM -6% | [11]; at 3.7 µM -11% | [11]; [17] -2% | [11]; at 11.0 µM 2% | [11]; at 33.0 µM 31% | [11]; [18] 41% | [11]; at 50.0 µM 12.4% | [11]; at 100.0 µM 66% | [12]; at 1.2 µM -3% | [12]; at 3.7 µM -5% | [12]; at 11.0 µM 0% | [12]; at 33.0 µM 3% | [12]; at 100.0 µM 29% | [13]; [17] -6% | [13]; [18] 54% | [13]; at 50.0 µM 3.3% | [14]; at 1.2 µM -4% | [14]; at 3.7 µM -9% | [14]; at 11.0 µM -10% | [14]; at 33.0 µM -2% | [14]; at 100.0 µM 22% | [15]; [18] 17% | [15]; at 50.0 µM -16.2% | [16]; at 1.2 µM -16% | [16]; at 3.7 µM -17% | [16]; at 11.0 µM -8% | [16]; at 33.0 µM 29% | [16]; [18] 60% | [16]; at 50.0 µM 21.3% | [16]; at 100.0 µM 68% | [1]; at 1.2 µM -4% | [1]; at 3.7 µM -3% | [1]; at 11.0 µM 0% | [1]; at 33.0 µM 31% | [2]; at 1.2 µM -3% | [2]; at 3.7 µM -3% | [2]; at 11.0 µM 4% | [2]; at 33.0 µM 37% | [3]; at 1.2 µM 0% | [3]; at 3.7 µM 5% | [3]; at 11.0 µM 19% | [3]; at 33.0 µM 56% | [4]; [17] 10% | [4]; [18] 47% | [4]; at 50.0 µM 47.9% | [5]; at 1.2 µM -1% | [5]; at 3.7 µM 5% | [5]; at 11.0 µM 28%
active: [6]; at 100.0 µM 73% | [10]; at 100.0 µM 77% | [15]; [17] 81% | [16]; [17] 98% | [1]; at 100.0 µM 71% | [2]; at 100.0 µM 77% | [3]; at 100.0 µM 80% | [5]; at 33.0 µM 80% | [5]; at 100.0 µM 91%
